# Results published in PubChem BioAssay AID743402 (Broad Institute, 2014).
# About 140 (12%) of roughly 1,200 compounds were called active.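 The calls were made as follows: active = fitted curve falls past -35% activity change at a dose under twice the top valid dose, in every replicate test; inconclusive = replicate tests disagree on the call; inactive = the rest, including activity in the opposite direction.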 Only a sample is shown.
# Assay: CFTR-F508del correctors, dose response, FRT cells, YFP quenching, cherry-pick (AID 743402);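 also: compounds act as correctors raising surface CFTR-F508del before acute activation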
# Conditions: FRT CFTR-F508del YFP iodide quenching, 24 h, channel opened with forskolin and a potentiator; series mostly up to 26 µM
row,SMILES,"activity change, negative = more quenching (active)"
1,O=C1c2ccccc2C(=O)c2c1cccc2N(CCO)CCO,inactive
2,COc1ccc(S(=O)(=O)NCc2ccccn2)cc1NC(=O)c1ccccc1F,inactive
3,COc1cccc(N2CCN(C(=O)c3ccc(CS(=O)c4ccc(C)cc4)o3)CC2)c1 (centres undefined),inactive
4,O=C(NCCOc1ccccc1)c1cc([N+](=O)[O-])ccc1N1CCOCC1,inactive
5,COc1ccc(OC)c(-c2cnc(OC(C)(C)C)nc2OC(C)(C)C)c1,inactive
6,COc1ccc([C@H]2CC(=O)C=C(c3c(OC)cccc3OC)C2)cc1,inactive
7,CC(C)C[C@H]1CN([C@@H](CC(C)C)CN2CCC[C@@H]2CN2C(=S)NC[C@@H]2Cc2ccc(O)cc2)C(=S)N1CCc1ccccc1,inactive
8,CCOC(=O)c1c(C)[nH]c(C(=O)N/N=C\c2ccccc2O)c1C,inactive
9,N#CC1=C(N)Oc2cc(N)ccc2C1c1cccc(F)c1 (centres undefined),inactive
10,COc1ccccc1C#Cc1ccc2c(c1)O[C@@H](CN(C)Cc1cccnc1)[C@H](C)CN([C@H](C)CO)S2(=O)=O,inactive
11,COc1ccc([C@H]2C[C@H](O)[C@@H](n3cc(-c4ccc(F)cc4)nn3)CN2Cc2cccs2)cc1,inactive
12,COc1cc(C(=O)Nc2ccccc2C(=O)Nc2ccccn2)cc(OC)c1OC,inactive
13,COc1cccc(S(=O)(=O)N(C)C[C@@H]2Oc3cc(C4=CCCC4)ccc3S(=O)(=O)N([C@H](C)CO)C[C@H]2C)c1,inactive
14,CCCCNC(=O)CSc1nc2ccc(C)cc2[nH]1,inactive
15,COc1cc(/C=C(\C#N)c2nc3ccccc3[nH]2)cc(OC)c1O,inactive
16,O=C(NCCN1C(=O)S/C(=C\c2ccc(OC(F)F)cc2)C1=O)c1cnccn1,inactive
17,CC(=O)Nc1cccc(-c2ccnc3c2CC(C)(C(=O)Nc2ccc4c(c2)OCO4)O3)c1 (centres undefined),inactive
18,O=C(NN=C1CCCC1)c1[nH]c2ccc(Cl)cc2c1-c1ccccc1,inactive
19,COc1cc(OC)c2c(-c3cccc(-c4sccc4C(C)=O)c3)cc(=O)oc2c1,inactive
20,CC(C)Oc1ncnc2c1[nH]c1ccccc12,inactive
21,O=c1[nH]c(/C=C/c2ccccc2F)nc2ccccc12,inactive
22,Cc1cccc(N2CCN(C(=O)c3ccc4[nH]c(C)c(C)c4c3)CC2)c1C,inactive
23,O=C1C=CCC(/C=C/c2ccccc2)O1 (centres undefined),inactive
24,COc1ccc2c3c([nH]c2c1)[C@@H](CO)N(C(=O)C1CCOCC1)CC31CCN(Cc2cccc(F)c2)CC1,inactive
25,CN(Cc1ccccc1)S(=O)(=O)c1ccc(NC(=S)NC(=O)C2CCCC2)cc1,inactive

row,SMILES,"activity change, negative = more quenching (active)"
1,COc1ccc(NC(=O)c2nc(C)c(C3(C)CC(c4cccnc4)=NO3)s2)cc1 (centres undefined),inactive
2,COc1ccc(C(=O)OCC(=O)N2C(C)CCCC2C)cc1S(=O)(=O)N1CCOCC1 (centres undefined),inactive
3,Cc1ccc(/C=N/NC(=O)c2ccc3ccccc3c2)s1,inactive
4,COc1ccc(C2=Nn3c(nnc3-c3ccccc3F)SC2)cc1OC1CCOC1 (centres undefined),inactive
5,O=C(N/N=C/c1c(O)ccc2ccccc12)c1ccc(CO)nc1,inactive
6,C[C@H](CO)N1C[C@H](C)[C@@H](CN(C)Cc2ccc(Cl)c(Cl)c2)Oc2ccc(NC(=O)Nc3ccc(C(F)(F)F)cc3)cc2CC1=O,inactive
7,Cc1cc(NCc2ccccn2)n2nc(C)c(-c3ccccc3)c2n1,inactive
8,COc1ccc(OC)c(/C(C)=N\NC(=O)c2cc3cc(Cl)ccc3n2C)c1,inactive
9,COc1ccc(CCNc2c3ccccc3nc3ccccc23)cc1OC,inactive
10,CCOC(=O)c1sc(Nc2nc(C)cc(C)n2)nc1C,inactive
11,COc1ccc(C)cc1Nc1c2c(nc3ccccc13)CCC2,inactive
12,O=S(=O)(Cc1ccc(Cl)cc1Cl)c1ccc(Cl)cc1,inactive
13,Cc1onc(-c2ccccc2Cl)c1C(=O)N1CCN(c2cccc(Cl)c2)CC1,inactive
14,CCN(Cc1ccccc1)c1ccc(/C=N/N=C(N)N)cc1,inactive
15,Cc1nn2cc(-c3cccc(Cl)c3)cnc2c1Br,inactive
16,N#C[C@H]1[C@H](c2ccc(C3=CCCCC3)cc2)[C@@H](CO)N1C(=O)NC1CCCCC1,inactive
17,CCc1ccc(OCc2n[nH]c(=S)n2C(C)CCCC(C)C)cc1 (centres undefined),inactive
18,CCOc1ccc2[nH]c(C(=O)N/N=C/c3ccc(OC)cc3)cc2c1,inactive
19,O=C(N/N=C/c1cccs1)c1cc(C2CC2)nc2ccccc12,inactive
20,C/C(=N\NC(=O)c1cc(-c2cccs2)nc2ccccc12)c1ccccn1,inactive
21,CCOC(=O)c1cc2c(=Cc3ccc(N(C)C)cc3)c3ccccc3n2[n+]1C,inactive
22,O=C1c2ccccc2C(=O)c2c1cccc2N1CCCC1,inactive
23,Cc1ccc(S(=O)(=O)N2CCCCC2CCNC(=O)C(=O)NCc2ccccc2)cc1 (centres undefined),inactive
24,COc1ccc(NC(=O)Nc2ccc3c(c2)C(=O)N([C@H](C)CO)C[C@@H](C)[C@H](CN(C)Cc2ccc(C(F)(F)F)cc2)OCCCC[C@H](C)O3)cc1,inactive
25,COc1ccc(COc2cc(-c3cccc(OC)c3)nc3ccc(NC(=O)c4ccc(OC)cc4)cc23)cc1,inactive

row,SMILES,"activity change, negative = more quenching (active)"
1,CCCCN1C(=O)CC(C(=O)OCC)=C1C,inactive
2,CC1(C(=O)NCc2cccs2)Cc2c(-c3ccc4c(c3)OCO4)ccnc2O1 (centres undefined),inactive
3,CC1=NN(c2ccccc2)C(=O)C1N=Nc1cccc(O)c1 (centres undefined),inactive
4,O=C1CC(c2ccccc2)CC2=C1C=Nc1ccccc1N2 (centres undefined),inactive
5,CCc1c(C)nc2ncnn2c1NCCc1ccc(OC)cc1,inactive
6,COc1ccc(CCNc2ncnc3c2oc2ccccc23)cc1OC,inactive
7,O=C1CN(S(=O)(=O)Cc2ccccc2)C[C@@H]2[C@@H](c3ccc(C#Cc4cccc(F)c4)cc3)[C@H](CO)N12,inactive
8,Cc1ccc2nc(-c3ccc4c(c3)OCCO4)cn2c1,inactive
9,CCCCNC(=O)C(=O)Nc1ccc2c(c1)N(S(=O)(=O)c1cccs1)CCC2,inactive
10,COc1cccc(/C=N/NC(=O)C(=O)Nc2ccccc2OC(F)(F)C(F)F)c1O,inactive
11,Cc1ccc(-c2nn(-c3ccccc3)cc2C(=O)N2CCN(c3ccccn3)CC2)cc1,inactive
12,COc1ccc(S(=O)(=O)N(C(=O)C(C)C)c2ccc3oc(=O)sc3c2)cc1,inactive
13,COc1nc(-c2ccccc2)cc(-c2ccc3c(c2)OCO3)c1C#N,inactive
14,C/C(=N\NC(=O)c1c(Cl)c(C)nn1C)c1ccc(NC(=O)C2CCC2)cc1,inactive
15,COc1ccc2c(c1)sc(N)[n+]2Cc1cc(C)cc2cccnc12,inactive
16,CCN(CC)c1ccc(/C=N/NC(=O)c2ccco2)c(O)c1,inactive
17,Cc1cc(N/N=C/c2ccccc2O)c2ccccc2n1,inactive
18,Cc1ccccc1-c1nc(CS(=O)(=O)CC(=O)NCc2ccccc2)c(C)o1,inactive
19,Cc1ccc(-c2ccc3c(c2)O[C@H](CN(C)Cc2ccccn2)[C@@H](C)CN([C@H](C)CO)S3(=O)=O)cc1,inactive
20,COc1ccc(S(=O)(=O)Nc2ccc3c(c2)C(=O)N([C@H](C)CO)C[C@@H](C)[C@@H](CN(C)Cc2ccc(Cl)c(Cl)c2)O3)cc1,inactive
21,c1coc(-c2nc3ccccc3s2)c1,inactive
22,Clc1ccc2c(c1)-c1ccccc1C1=NCCN12,inactive
23,Cc1ccc(N(C)S(=O)(=O)c2ccc(-c3cnc(C4CC4)o3)cc2)cc1,inactive
24,Cc1ccnc2c1ccc1cccnc12,inactive
25,Cc1ccc(COc2ccccc2-c2cc(C(=O)N/N=C/c3cccnc3)[nH]n2)cc1,inactive

row,SMILES,"activity change, negative = more quenching (active)"
1,CC(C)(C)c1cc(C(=O)NN)n(Cc2ccc(Cl)cc2Cl)n1,inactive
2,COc1ccccc1Nc1c2c(nc3ccccc13)CCC2,inactive
3,CC(=NNC(=S)N1CC2CCC(CC2)C1)c1cnccn1,inactive
4,COc1cc(NC(=O)N2CCNC2=O)cc(C(=O)Nc2cccc(C(F)(F)F)c2)c1,inactive
5,COc1ccc(-c2ccc3oc(-c4ccc(OC)cc4)c(C#CCO)c3c2)cc1,inactive
6,COCCCN=C1NN=C(c2cc(C)n(Cc3ccco3)c2C)CS1,inactive
7,CC(=O)N1CCc2c(sc(NC(=O)c3ccc4c(c3)OCCO4)c2C#N)C1,inactive
8,O=C(c1cccc(S(=O)(=O)N2CCN(c3ccc(F)cc3)CC2)c1)N1CCCC(C(F)(F)F)C1 (centres undefined),inactive
9,COc1ccccc1C(=O)NC(=S)/C=C1/N(C)c2ccccc2C1(C)C,inactive
10,COc1cc2c(C#CCCO)c(-c3ccsc3)oc(=O)c2cc1OC,inactive
11,CC(=O)NC(c1ccc(C(C)C)cc1)c1ccc2cccnc2c1O (centres undefined),inactive
12,O=C(Nc1cccc(C2=NCCN2)c1)Nc1cccc(C2=NCCN2)c1,inactive
13,Cc1ccc2c(c1)CCCN2C(=O)CCc1nc2ccccc2c(=O)[nH]1,inactive
14,COc1ccc2cc(CN(CC3CCCO3)C(=S)Nc3ccccc3)c(=O)[nH]c2c1 (centres undefined),inactive
15,COc1ccc(Nc2nc3cc(-c4sccc4C)sc3c(=O)n2C)cc1OC,inactive
16,Cc1ccc2cc(CN(CC3CCCO3)C(=S)Nc3ccccc3)c(=O)[nH]c2c1C (centres undefined),inactive
17,CCOC(=O)N1CCC(NC(=O)c2ccc3c(c2)N=C(C)c2c(C)ccc(C)c2S3)CC1,inactive
18,O=C(Nc1ccc(Br)cn1)c1cccc2ccccc12,inactive
19,Cc1cc2c(cc1S(=O)(=O)Nc1ccc(F)cc1)n(C)c(=O)c(=O)n2C,inactive
20,CC(=O)Nc1ccc(S(=O)(=O)NC2=C(N3CCN(Cc4ccccc4)CC3)C(=O)c3ccccc3C2=O)cc1,inactive
21,N#Cc1c(-c2ccc(F)cc2)c(-c2ccc(F)cc2)nn(CCO)c1=O,inactive
22,C[C@@H]1CN([C@H](C)CO)C(=O)c2cc(NS(=O)(=O)c3ccc(Cl)cc3)ccc2O[C@@H]1CN(C)Cc1ccc(-c2ccccc2)cc1,inactive
23,COc1ccc2c3c([nH]c2c1)[C@H](CO)N(C(=O)C1CCOCC1)CC31CCN(Cc2cccc(F)c2)CC1,inactive
24,Cc1cc(C(=O)N/N=C/c2ccc(N(C)C)cc2)c2ccccc2n1,inactive
